Screening data from PubChem.
KKLEB tox – reduces viability of KKLEB cystic fibrosis airway cells. KKLEB CF airway cells viability, ATPlite luminescence, overnight; stronger effect = lower value; cells stimulated with P. aeruginosa culture filtrate. activity change (cytotoxicity), % at 5 µM. actives 0.36% (n = 360,000). AID 602141;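 active = corrected activity change at or below -50% at 5 µM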
TROY signal inh – inhibitors of TROY-dependent NF-kB signaling | AID 1347056 | Q293 LMP1-TROYcd NF-kB luciferase reporter, 4 h | actives 0.98% (n = 360,000) | inhibition, % at 10 µM;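 active = compounds whose plate-normalised and pattern-corrected inhibition of the luciferase reporter signal at the single screening dose is 50% or more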
CF NFkB block – inhibitors of cystic fibrosis induced NF-kB; AID 588850; inhibition, % at 5 µM; actives 0.86% (n = 360,000); KKLEB NF-kB-GFP reporter, PAF-induced, GFP fluorescence overnight;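 active = at least 50% inhibition at 5 µM, scaled per plate between neutral and stimulator controls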;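 note: PAF is a Pseudomonas aeruginosa culture filtrate used as stimulus; plate controls were PAF-stimulated DMSO wells for no effect and unstimulated DMSO wells for full effect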
TWEAK-Fn14 inh – blocks TWEAK-Fn14 interaction in a reporter cell assay; TWEAK-stimulated Fn14 reporter cells, luciferase luminescence, 8 h; inhibition, % at 10 µM; actives 2% (n = 360,000); in the data active = inhibition above about 50%
Peg3 prom inh – reduces Peg3 promoter-driven luciferase expression in HeLa | HeLa PEG-Prom luciferase reporter, luminescence, overnight | inhibition, % at 20 µM | actives 1.7% (n = 360,000) | AID 588405;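 active = inhibition of at least 50% at 20 µM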
HIF-2a inh – blocks HIF-2a reporter activity. 786-0 RCC cells HIF-2a reporter, luciferase luminescence, overnight. inhibition, % at 18.8 µM. actives 0.72% (n = 360,000). AID 624352;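 active = inhibition of the luminescence signal of 40% or more relative to plate controls, in a single-dose primary screen at 18.75 µM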
An asterisk follows results filed as active; x = not tested or not shown. This is a sample that favours compounds with a hit; in the whole collection about 4% have one here.

SMILES	KKLEB tox	TROY signal inh	CF NFkB block	TWEAK-Fn14 inh	Peg3 prom inh	HIF-2a inh
Cc1cc(N2CCN(c3ccc(C(F)(F)F)cc3[N+](=O)[O-])CC2)c2ccccc2n1	1.0	44.9	4.0	0.2	10.4	17.0
Oc1[nH]c2ccccc2c1N=NC(=S)N1CCOCC1	25.5	1.3	17.1	103.8*	53.5*	16.4
COC(=O)[C@@]1(Cc2ccc(OC)cc2)[C@H]2c3cc(C(=O)N4CCCC4)n(CCN4CCOCC4)c3C[C@H]2CN1C(=O)c1ccccc1	x	-3.4	x	24.0	x	0.5
CC1COc2c3ccccc3nn21 (configuration not stated)	x	-7.7	x	15.5	x	7.4
COc1ccc([C@H]2CC(=O)C=C(c3cccc(CO)c3)C2)cc1	-4.4	-5.0	20.2	1.7	-30.9	-29.3
CCC(=N\NC(=O)COc1ccccc1OC)/C(CC)=N/NC(=O)COc1ccccc1OC	-3.6	-9.7	36.3	-11.7	16.7	6.0
OC(c1ccccc1)(c1nc(-c2cc3ccccc3o2)cs1)C(F)(F)F (configuration not stated)	16.7	-0.5	-9.4	22.6	-6.7	-62.1
CCCCOc1ccccc1C(=O)NNC(=S)NC(=O)c1ccccc1[N+](=O)[O-]	0.1	-5.9	20.5	3.9	33.2	23.9
NS(=O)(=O)c1cc(C(=O)OCC(=O)Nc2ccccc2[N+](=O)[O-])ccc1Cl	-2.2	-9.7	-0.3	-14.7	0.8	2.7
Cc1ccc(NC(=O)C2CCN(c3ncnc4sc(C)c(C)c34)CC2)cc1S(=O)(=O)N(C)C	-20.1	51.0*	16.6	55.0*	26.8	16.5
O=c1c2cc(C(F)(F)F)ccc2sn1-c1ccccc1	-9.9	32.4	50.8*	43.6	-82.7	-241.7
Cc1cc([N+](=O)[O-])ccc1NC(=O)CSc1nnc(C)n1C	6.2	-22.5	-8.3	58.0*	1.1	3.4
O=C(CN1c2ccccc2Sc2ccccc21)NNC(=S)Nc1ccc(Cl)cc1Cl	-17.2	52.0*	26.5	-6.6	50.4*	0.4
Cc1ccc(N=Cc2ccccc2O)cc1Cl	8.0	7.1	-11.3	59.2*	6.2	-3.9
C#CC[N+](C)(C)CCCCCCCCCC	-32.8	8.6	52.0*	22.7	34.2	24.0
Cc1ccc(-n2nnnc2C(Cl)(Cl)c2nnnn2-c2ccc(C)cc2)cc1	-2.3	60.4*	-18.0	-30.5	25.0	26.1
COC(=O)c1cn[nH]c1NC(=S)Nc1ccccc1C	-20.0	-30.4	7.7	-12.0	-143.1	-197.8
CCOC(=O)Cc1csc(NC(=O)c2cc3c(s2)CCCC3)n1	3.5	-24.1	10.8	-6.3	-138.9	-30.8
COc1ccc(CNCCC(c2ccc(OC(C)C)cc2)c2ccccc2OC)cc1OC (configuration not stated)	-8.5	15.1	16.2	4.7	87.3*	13.7
CCCCNc1c(-c2ccc(OC)c(SC3CCCCC3)c2)nc2cc(C)ccn12	-3.5	17.4	27.9	27.1	56.2*	-17.5
Cc1oc2c(C)c3oc(=O)c(CCC(=O)N[C@@H](CC(C)C)C(=O)O)c(C)c3cc2c1C	6.4	0.7	6.7	12.9	6.2	11.5
O=C1C(C=NCc2ccco2)=C(O)c2ccccc21	-3.4	58.8*	-1.8	37.9	-252.8	-255.3
Cc1ccc2nc(-c3ccc(N)cc3)sc2c1	-56.0*	-4.3	-53.1	26.4	-55.0	-76.2
COc1ccc(CNC(=O)c2noc3c2CCCCC3)cc1	3.4	-45.3	6.8	-29.2	-132.3	-179.1
COc1ccc(CN2C(=O)C(CC(=O)NC3CCCC3)CC(C(=O)N(C(C)C)C(C)C)=C2C)cc1 (configuration not stated)	-10.1	-3.0	16.8	-0.8	2.1	-0.4
SMILES	KKLEB tox	TROY signal inh	CF NFkB block	TWEAK-Fn14 inh	Peg3 prom inh	HIF-2a inh
CNc1nc2cc([N+](=O)[O-])c([N+](=O)[O-])cc2nc1NC	-1.7	27.4	12.4	50.7*	4.4	-20.2
O=[N+]([O-])CC(c1ccc(F)cc1)c1c[nH]c2ccccc12 (configuration not stated)	-8.5	4.3	12.1	26.7	55.0*	23.9
CC(CNC(=O)CN1C(=O)NC2(CCOc3ccccc32)C1=O)c1ccccc1 (configuration not stated)	-3.5	-0.9	4.2	9.6	10.0	-10.3
CC1=Nc2ccccc2/C1=C/c1sc(=S)n(-c2cccc(C(=O)O)c2)c1O	-9.2	20.4	-23.9	19.2	-21.1	41.0*
Cc1c(C(=O)Nc2cccc([N+](=O)[O-])c2)csc1-c1ccccc1	-25.5	-33.5	-17.3	-26.3	-252.1	-363.4
CC(=O)c1c(C)[nH]c(C(=O)Nc2ccc(N3CCCCCC3)cc2)c1C	13.8	45.5	-33.4	72.3*	10.0	5.1
NC(=O)C1C2C=CC(C2)C1c1ccccc1 (configuration not stated)	7.0	-7.7	-14.1	9.6	-1.1	-3.2
O=C(Nc1ccc(Cl)c(S(=O)(=O)N2CCOCC2)c1)c1cn2ccccc2n1	6.3	-8.1	6.3	-1.4	-1.2	-3.5
Cc1cccc(C2c3[nH]c4ccccc4c3CCN2Cc2cccn2-c2ncccn2)c1 (configuration not stated)	1.4	-15.0	-2.6	-11.4	0.1	-11.4
Cc1ccc(-n2[nH]c(C)c(/C=N/Nc3ccc([N+](=O)[O-])cc3[N+](=O)[O-])c2=O)cc1C	-30.3	40.4	43.5	43.0	15.1	-6.5
CNc1cncc(-c2cccnc2)n1	-7.8	-0.8	10.6	9.8	-9.4	4.5
CCOC(=O)c1ccc(-c2ccc(/C=N/NC(=O)CN(c3ccccc3Br)S(C)(=O)=O)o2)cc1	2.9	-4.5	-7.2	67.2*	-103.6	-159.9
COC(=O)[C@@]12C[C@@H](CC(=O)NCc3ccccc3)C(=O)N(Cc3ccc4c(c3)OCO4)C1=CCC(C)(C)C2	x	x	x	x	x	6.0
Cc1ccccc1Cn1c(=N)n(CC(=O)c2ccc([N+](=O)[O-])cc2)c2ccccc21	-64.2*	8.9	37.9	9.6	71.4*	20.1
CCOC(=O)C(CCSC)Nc1nc(Cl)nc(Nc2ccc(Cl)cc2)n1 (configuration not stated)	-2.4	-7.6	-1.8	15.2	12.7	7.9
COc1ccc(-c2nc3cnccn3c2NCc2ccccc2)cc1SC1CCCCC1	3.8	-5.2	-0.4	5.5	47.1	2.9
N#Cc1cc(NC(=O)c2ccc(Cl)cc2)ccc1Sc1ccccc1	-39.2	50.4*	39.4	64.2*	42.1	-130.7
N#Cc1cc(-c2ccccc2)nc(Oc2ccccc2)n1	1.7	48.5	14.1	61.3*	24.2	23.1
COc1ccc(CNC(=O)/C=C/c2ccc(S(=O)(=O)NCc3ccco3)cc2)cc1OC	-5.7	-2.8	3.1	21.4	25.4	10.4
Nc1ncnc2c1ncn2[C@@H]1O[C@H](CO)[C@@H](O)[C@@H]1O	-10.4	3.1	-6.9	-21.1	11.0	3.4
CC/C=C/C(=O)N1CC2(CC(c3cccc(NC(=O)COc4ccc(Cl)cc4)c3)=NO2)C[C@H]1C(N)=O (some centres not stated)	3.9	-7.7	9.2	-30.9	-18.9	-14.4
